Test results from PubChem BioAssay (NCATS).
Inconclusive results are not listed. Entries that show only a call come without a potency. Active and inactive are the calls of the source. Unless noted, the call rests on the fitted dose curve; in most records, active means well fitted curve in the direction sought with a large enough effect; inconclusive means small, poorly fitted or top-dose-only effect, or another doubt; inactive means no such curve, though single readings can be large; an effect the other way counts as inactive or inconclusive.

Assay: qHTS for compounds that reverse cellular toxicity of Amyloid beta (A-beta) peptide in yeast: LOPAC Validation Assay (AID 720559)
Settings: yeast expressing A-beta; series mostly up to 46.1 µM
In short: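 Yeast expressing toxic A-beta grown with pinned compounds at 30 C for 48 hr. Growth measured as absorbance at 600 nm; data normalized to DMSO and to an equimolar FeCl3/clioquinol mixture as positive control.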
With `Nc1ncn([C@@H]2O[C@H](CO)[C@@H](O)[C@H]2O)c(=O)n1` the outcome was “inactive”.
For `CC(C)COCC(CN(Cc1ccccc1)c1ccccc1)N1CCCC1` (centres undefined), the outcome was “inactive”.
With `COC(=O)C1=C(C)NC(C)=C(C(=O)OC(C)(C)CN(C)CCC(c2ccccc2)c2ccccc2)C1c1cccc([N+](=O)[O-])c1` (centres undefined) the outcome was “inactive”.
With `NCCCNCCSP(=O)(O)O` the outcome was “inactive”.
In the case of `CC(=O)Nc1nnc(S(N)(=O)=O)s1`, the outcome is reported as “inactive”.
In the case of `O=C(CCNNC(=O)c1ccncc1)NCc1ccccc1`, the outcome is reported as “inactive”.
For `Cc1ccc(S(=O)(=O)NC(=O)NN2CCCCCC2)cc1`, the outcome was “inactive”.
With `C[C@H](CS)C(=O)N1CCC[C@H]1C(=O)O` the outcome was “inactive”.
With `CN=C(NC#N)NCCSCc1nc[nH]c1C` the outcome was “inactive”.
For `CCCNC(C)C(=O)Nc1ccccc1C` (centres undefined), the outcome was “inactive”.
For `O=C(O)CN(CCN(CC(=O)O)CC(=O)O)CCN(CC(=O)O)CC(=O)O`, the outcome was “inactive”.
In the case of `C=CCc1ccccc1OCC(O)CNC(C)C` (centres undefined), the outcome is reported as “inactive”.
In the case of `OCCN1CCN(CC/C=C2/c3ccccc3Sc3ccc(C(F)(F)F)cc32)CC1`, the outcome is reported as “inactive”.
For `C[C@]12CC[C@@H]3c4ccc(O)cc4C[C@@H](CCCCCCCCCS(=O)CCCC(F)(F)C(F)(F)F)[C@H]3[C@@H]1CC[C@@H]2O` (some centres undefined), the outcome was “inactive”.
With `COCC(=O)O[C@]1(CCN(C)CCCc2nc3ccccc3[nH]2)CCc2cc(F)ccc2[C@@H]1C(C)C` the outcome was “inactive”.
In the case of `c1cc(CN2CCCCC2)cc(OCCCNc2nc3ccccc3s2)c1`, the outcome is reported as “inactive”.

Assay: qHTS for Activators of Parkin Expression: LOPAC Validation Assay (NLuc Reporter) (AID 720572)
Settings: Parkin promoter NanoLuc reporter cells, luminescence; series mostly up to 46.1 µM
In short: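 Parkin promoter-driven FLuc/NLuc neuronal reporter cells; 24 h plating, 7-pt dose response, 24 h at 37 C/5% CO2; FLuc then NanoLuc reagent, 10 min each, luminescence; DMSO/positive control normalized.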
In the case of `C#CCN(C)CCCOc1ccc(Cl)cc1Cl`, the Potency is reported as “inactive”.
With `CN(C)CCCN1c2ccccc2Sc2ccc(C(F)(F)F)cc21` the Potency was “inactive”.
With `CCOC(=O)c1cnc2c(cnn2CC)c1NN=C(C)C` the Potency was “inactive”.
With `COC(=O)C1=C(C)NC(C)=C(C(=O)OC(C)(C)CN(C)CCC(c2ccccc2)c2ccccc2)C1c1cccc([N+](=O)[O-])c1` (centres undefined) the Potency was “inactive”.
In the case of `CCc1c(C)[nH]c2c1C(=O)C(CN1CCOCC1)CC2` (centres undefined), the Potency is reported as “inactive”.
For `NCCCNCCSP(=O)(O)O`, the Potency was “inactive”.
In the case of `CC(=O)Nc1nnc(S(N)(=O)=O)s1`, the Potency is reported as “inactive”.
For `NC/C=C/C(=O)O`, the Potency was “inactive”.
For `O=C(CCNNC(=O)c1ccncc1)NCc1ccccc1`, the Potency was “inactive”.
In the case of `CC(=O)[C@@]1(O)CC[C@H]2[C@@H]3CCC4=CC(=O)CC[C@]4(C)[C@H]3CC[C@@]21C`, the Potency is reported as “inactive”.
With `CC(=O)OCC1=C(C(=O)O)N2C(=O)[C@@H](NC(=O)Cc3cccs3)[C@H]2SC1` the Potency was “inactive”.
In the case of `CCN1CCC[C@H]1CNC(=O)c1c(O)c(Cl)cc(Cl)c1OC`, the Potency is reported as “inactive”.
In the case of `COc1cc2c(cc1OC)-c1cc(=Nc3c(C)cc(C)cc3C)n(C)c(=O)n1CC2`, the Potency is reported as “inactive”.
For `C=CCc1ccccc1OCC(O)CNC(C)C` (centres undefined), the Potency was “inactive”.
For `OCCN1CCN(CC/C=C2/c3ccccc3Sc3ccc(C(F)(F)F)cc32)CC1`, the Potency was “inactive”.
For `C[C@]12CC[C@@H]3c4ccc(O)cc4C[C@@H](CCCCCCCCCS(=O)CCCC(F)(F)C(F)(F)F)[C@H]3[C@@H]1CC[C@@H]2O` (some centres undefined), the Potency was “inactive”.
In the case of `CCCCNc1c(C(=O)OCC)c(C)nc2c1cnn2CC`, the Potency is reported as “inactive”.
In the case of `O=c1[nH]c(=O)n([C@H]2C[C@H](O)[C@@H](CO)O2)cc1Br`, the Potency is reported as “inactive”.
With `COCC(=O)O[C@]1(CCN(C)CCCc2nc3ccccc3[nH]2)CCc2cc(F)ccc2[C@@H]1C(C)C` the Potency was “inactive”.

Assay: qHTS for Activators of Parkin Expression: LOPAC Validation Assay (FLuc Reporter) (AID 720573)
Settings: Cell line, PRKN promoter firefly luciferase reporter, vehicle wells = 0, positive control = 100%; series mostly up to 46.1 µM
In short: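 Neuronal cell line stably expressing FLuc/NLuc coincidence reporter under the Parkin promoter, 1,500 cells/well, dosed 24 h after seeding in 7-point series for 24 h at 37 C. FLuc luminescence read; normalized to DMSO and positive control (100%).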
For `CN(C)CCCN1c2ccccc2Sc2ccc(C(F)(F)F)cc21`, the outcome was “inactive”.
With `CC(C)COCC(CN(Cc1ccccc1)c1ccccc1)N1CCCC1` (centres undefined) the outcome was “inactive”.
In the case of `CCN(CC)CCNC(=O)c1ccc(NC(C)=O)cc1`, the outcome is reported as “inactive”.
For `CCOC(=O)c1cnc2c(cnn2CC)c1NN=C(C)C`, the outcome was “inactive”.
With `CCc1c(C)[nH]c2c1C(=O)C(CN1CCOCC1)CC2` (centres undefined) the outcome was “inactive”.
For `C[C@@H](O)[C@H]1C(=O)N2C(C(=O)O)=C(SCCN=CN)C[C@H]12`, the outcome was “inactive”.
In the case of `CC(=O)[C@@]1(O)CC[C@H]2[C@@H]3CCC4=CC(=O)CC[C@]4(C)[C@H]3CC[C@@]21C`, the outcome is reported as “inactive”.
In the case of `CNC1(C)C2CCC(C2)C1(C)C` (centres undefined), the outcome is reported as “inactive”.
In the case of `Cc1ccc(S(=O)(=O)NC(=O)NN2CCCCCC2)cc1`, the outcome is reported as “inactive”.
For `CC(=O)OCC1=C(C(=O)O)N2C(=O)[C@@H](NC(=O)Cc3cccs3)[C@H]2SC1`, the outcome was “inactive”.
With `C[C@H](CS)C(=O)N1CCC[C@H]1C(=O)O` the outcome was “inactive”.
With `CN=C(NC#N)NCCSCc1nc[nH]c1C` the outcome was “inactive”.
With `CCCNC(C)C(=O)Nc1ccccc1C` (centres undefined) the outcome was “inactive”.
For `O=C(O)CN(CCN(CC(=O)O)CC(=O)O)CCN(CC(=O)O)CC(=O)O`, the outcome was “inactive”.
With `COc1cc2c(cc1OC)-c1cc(=Nc3c(C)cc(C)cc3C)n(C)c(=O)n1CC2` the outcome was “inactive”.
In the case of `CCCCNc1c(C(=O)OCC)c(C)nc2c1cnn2CC`, the outcome is reported as “inactive”.
With `O=c1[nH]c(=O)n([C@H]2C[C@H](O)[C@@H](CO)O2)cc1Br` the outcome was “inactive”.
With `c1cc(CN2CCCCC2)cc(OCCCNc2nc3ccccc3s2)c1` the outcome was “inactive”.

Assay: qHTS assay for small molecule agonists of the antioxidant response element (ARE) signaling pathway measured by Nrf2-dependant transcriptional activity (AID 720636; active means well fitted curve in the direction sought with a large enough effect in the repeat runs; an effect the other way counts as inactive or inconclusive;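 further: HepG2 cells with an ARE-driven luciferase reporter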)
Settings: ARE-luc HepG2, Nrf2 luciferase reporter, 16 h; series mostly up to 92.4 µM
In short: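 Nrf2-dependent transcription is measured in ARE-luc HepG2 cells: compound is applied for 16 hr at 37 C after a 6 hr attachment period, and luciferase activity is quantified by luminescence using ONE-Glo.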
For `Nc1ncn([C@@H]2O[C@H](CO)[C@@H](O)[C@H]2O)c(=O)n1`, the outcome was “inactive”.
With `CC(=O)Nc1nnc(S(N)(=O)=O)s1` the outcome was “inactive”.
With `CC(=O)[C@@]1(O)CC[C@H]2[C@@H]3CCC4=CC(=O)CC[C@]4(C)[C@H]3CC[C@@]21C` the outcome was “inactive”.
For `CN=C(NC#N)NCCSCc1nc[nH]c1C`, the outcome was “inactive”.
For `CCCCOCCOCCOCc1cc2c(cc1CCC)OCO2`, the outcome was “inactive”.
With `O=c1[nH]c(=O)n([C@H]2C[C@H](O)[C@@H](CO)O2)cc1Br` the outcome was “inactive”.
